Structures are written as SMILES. Structures can show the parent of a compound that is named as a salt.

In the first assay the test system is A431. Kind of assay: filipin (cholesterol) integrated intensity within LBPA endosomes, Z-score; higher = more cholesterol in LBPA endosomes. The note with it: compound concentration in added solution (µM; 5 µl added to 20 µl cells): 10; 18 h. The essentials:
(§1)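 HeLa MZ or A431 cells were plated at 3,500 per well in 20 µl over 5 µl of 10 µM compound solution in duplicate 384-well imaging plates and fixed in 4% PFA after 18 h. Staining used the 6C4 anti-LBPA antibody, filipin, propidium iodide and CellTracker green, with four 20× images captured per well. MetaXpress segmentation measured integrated LBPA or filipin intensity per cell, across the whole cell or inside LBPA endosomes, and AcuityXpress normalised these into Z-scores.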
With `O=C(O)c1cc(=O)c2c(OCC(O)COc3cccc4oc(C(=O)O)cc(=O)c34)cccc2o1` [Cromolyn disodium salt], the “filipin (z-score)” value was -0.425.

Turning to `CNCCC(Oc1ccccc1OC)c1ccccc1` (centres undefined) [Nisoxetine hydrochloride], the “filipin (z-score)” value was -0.0689.

As for `C#C[C@]1(O)CC[C@H]2[C@@H]3CCC4=Cc5oncc5C[C@]4(C)[C@H]3CC[C@@]21C` [Danazol], the “filipin (z-score)” value was -0.449.

Regarding `COc1ccc(-c2cc(=S)ss2)cc1` [Anethole-trithione], the “filipin (z-score)” value is -0.447.

For `CN(C)CCCC1(c2ccc(F)cc2)OCc2cc(C#N)ccc21` (centres undefined) [Citalopram Hydrobromide], the “filipin (z-score)” value was -0.352.

With `Nc1cc(C(Cl)=C(Cl)Cl)c(S(N)(=O)=O)cc1S(N)(=O)=O` [Clorsulon], the “filipin (z-score)” value is -0.454.

For the next assay, the system named is HeLa MZ. Described as above. The note with it: compound concentration in added solution (µM; 5 µl added to 20 µl cells): 10; 18 h. The essentials:
as §1
Consider `CCN1CCC[C@H]1CNC(=O)c1c(OC)ccc(Br)c1OC` [Remoxipride Hydrochloride], for which the “filipin (z-score)” value was -0.266.

With `CN(C(=O)C(Cl)Cl)c1ccc(OC(=O)c2ccco2)cc1` [Diloxanide furoate], the “filipin (z-score)” value was -0.517.

`CCn1cc(C(=O)O)c(=O)c2ccc(C)nc21` [Nalidixic acid sodium salt]: the “filipin (z-score)” value was -0.567.

As for `O=C1CCc2cc(OCCCCc3nnnn3C3CCCCC3)ccc2N1` [Cilostazol], the “filipin (z-score)” value was -0.5.

As to `CNC(=C[N+](=O)[O-])NCCSCc1ccc(CN(C)C)o1` [Ranitidine hydrochloride], the “filipin (z-score)” value is -0.559.

Turning to `CCc1cccc2c3c([nH]c12)C(CC)(CC(=O)O)OCC3` (centres undefined) [Etodolac], the “filipin (z-score)” value is -0.628.

With `Nc1c2c(nc3ccccc13)CCCC2` [Tacrine hydrochloride], the “filipin (z-score)” value was found to be 0.583.

Take `CNNCc1ccc(C(=O)NC(C)C)cc1` [Procarbazine hydrochloride]: the “filipin (z-score)” value was -0.664.

For the molecule `COCCOC(=O)C1=C(C)NC(C)=C(C(=O)OC(C)C)C1c1cccc([N+](=O)[O-])c1` (centres undefined) [Nimodipine], the “filipin (z-score)” value is -0.286.

With `NC[C@@H]1O[C@@H](O[C@H]2[C@H](O)[C@@H](O[C@H]3O[C@H](CO)[C@@H](O)[C@H](N)[C@H]3O)[C@H](N)C[C@@H]2N)[C@@H](O)[C@H](O)[C@H]1O` [Kanamycin A sulfate], the “filipin (z-score)” value is -0.597.

Consider `OC[C@H]1O[C@@H](Oc2ccc(O)cc2)[C@H](O)[C@@H](O)[C@@H]1O` [Arbutin], for which the “filipin (z-score)” value is -0.605.

In the case of `CCOC(=O)[C@@](C)(N)Cc1ccc(O)c(O)c1` [Methyldopate hydrochloride], the “filipin (z-score)” value is -0.42.

Take `CC1(C)S[C@@H]2[C@H](NC(=O)[C@H](N)c3ccccc3)C(=O)N2[C@H]1C(=O)O` [Ampicillin trihydrate]: the “filipin (z-score)” value is -0.702.

With `Oc1ncnc2[nH]ncc12` [Allopurinol], the “filipin (z-score)” value was -0.506.

Take `CO/N=C(\C(=O)N[C@@H]1C(=O)N2C(C(=O)O)=C(COC(N)=O)CS[C@H]12)c1ccco1` [Cefuroxime sodium salt]: the “filipin (z-score)” value was -0.472.

As for `OCCN1CCN(CC/C=C2/c3ccccc3Sc3ccc(Cl)cc32)CC1` [Zuclopenthixol hydrochloride], the “filipin (z-score)” value stood at 2.86.

With `Cn1nnnc1SCC1=C(C(=O)O)N2C(=O)[C@@H](NC(=O)[C@H](O)c3ccccc3)[C@H]2SC1` [Cefamandole sodium salt], the “filipin (z-score)” value was -0.551.

As for `CC(N/C(=N\C#N)Nc1ccncc1)C(C)(C)C` (centres undefined) [Pinacidil], the “filipin (z-score)” value is -0.559.

Regarding `COc1ccccc1Oc1c(NS(=O)(=O)c2ccc(C(C)(C)C)cc2)nc(-c2ncccn2)nc1OCCO` [Bosentan], the “filipin (z-score)” value is -0.438.

As for `CC(C)(O/N=C(\C(=O)N[C@@H]1C(=O)N2C(C(=O)[O-])=C(C[n+]3ccccc3)CS[C@H]12)c1csc(N)n1)C(=O)O` [Ceftazidime pentahydrate], the “filipin (z-score)” value was -0.437.

In the case of `Nc1nc2c(ncn2COC(CO)CO)c(=O)[nH]1` [Ganciclovir], the “filipin (z-score)” value was -0.411.

Consider `CCN(CCCc1ccccc1)CCCc1ccccc1` [Alverine citrate salt], for which the “filipin (z-score)” value was found to be 0.403.

On to `CC(=O)OC(C)C[N+](C)(C)C` (centres undefined) [Methacholine chloride], for which the “filipin (z-score)” value is -0.341.

`C[C@@H](c1ncncc1F)[C@](O)(Cn1cncn1)c1ccc(F)cc1F` [Voriconazole]: the “filipin (z-score)” value was -0.411.

As for `Nc1nc(F)nc2c1ncn2[C@@H]1O[C@H](CO)[C@@H](O)[C@@H]1O` [Fludarabine], the “filipin (z-score)” value was -0.595.

With `Cc1ccc2c(c1)c1c3n2CCNC3CCC1` (centres undefined) [Pirlindole mesylate], the “filipin (z-score)” value was determined as 0.263.

As for `O=C(O[C@@H]1C[C@@H]2C[C@H]3C[C@H](C1)N2CC3=O)c1c[nH]c2ccccc12` [Dolasetron mesilate], the “filipin (z-score)” value is -0.224.

Consider `COC(=O)C1=C(C)NC(C)=C(C(=O)OCC(C)C)C1c1ccccc1[N+](=O)[O-]` (centres undefined) [Nisoldipine], for which the “filipin (z-score)” value is -0.481.

The values above are taken from the supplement of paper PMC6607015.
